Assay outcomes as filed in PubChem BioAssay.
An excerpt weighted towards active compounds, which were near 28% of everything screened.
CYP2C19 inh – inhibitors of human CYP2C19; CYP2C19 Supersomes, luciferin-H EGE luminescence, 30 min; 21% of 96,000 active; inhibition, % at 5 µM; AID 778; P33261;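 active = CYP2C19 inhibition above a set limit at 5 µM in the primary screen, cut at about 50% in these data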;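 note: plate controls were negative control wells for no effect and 2.5 mM tranylcypromine positive control for full effect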
Plk1 PBD FP – Plk1 (human) PBD binding inhibition | Plk1 PBD phosphopeptide binding, fluorescence polarization | P53350 | AID 693 | inhibition, %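 (tested at about 20 µM)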 | 0.13% of 97,000 active; in the data active = inhibition above about 34%, passing the limit was not always enough
Target sequence (P53350 whole entry, looked up): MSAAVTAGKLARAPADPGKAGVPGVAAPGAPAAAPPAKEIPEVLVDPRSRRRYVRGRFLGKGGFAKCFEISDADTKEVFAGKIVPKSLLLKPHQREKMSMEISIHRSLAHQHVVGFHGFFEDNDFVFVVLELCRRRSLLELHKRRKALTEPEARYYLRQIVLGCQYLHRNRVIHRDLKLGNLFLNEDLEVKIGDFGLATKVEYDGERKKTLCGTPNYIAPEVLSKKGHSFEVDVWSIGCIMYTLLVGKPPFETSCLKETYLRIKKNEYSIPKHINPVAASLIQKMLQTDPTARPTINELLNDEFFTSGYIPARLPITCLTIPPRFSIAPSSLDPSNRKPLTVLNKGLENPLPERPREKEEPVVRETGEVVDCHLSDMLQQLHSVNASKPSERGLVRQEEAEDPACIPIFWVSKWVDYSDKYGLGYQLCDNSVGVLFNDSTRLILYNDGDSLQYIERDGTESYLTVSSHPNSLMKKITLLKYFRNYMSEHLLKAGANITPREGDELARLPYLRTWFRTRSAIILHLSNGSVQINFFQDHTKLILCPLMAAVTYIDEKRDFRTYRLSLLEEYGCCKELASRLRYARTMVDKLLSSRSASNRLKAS
PLK1 inh – inhibitors of human PLK1 kinase. AID 619. 0.53% of 97,000 active. P53350. recombinant PLK1 kinase, TR-FRET peptide phosphorylation. inhibition, % at 10 µM;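 active = inhibition of 50% or more in the single-concentration screen; inactive = inhibition below 50%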;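 note: 0% = DMSO max control and 100% = H-89 dihydrochloride min control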
CYP2C9 act – activators of human CYP2C9. P11712. recombinant CYP2C9, luciferin-H conversion, luminescence; hits give high values; factor 1 = untreated enzyme, 0 = blocked. activation factor at 5 µM. 1.4% of 96,000 active. AID 1024;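 active = activation factor of 2 or more for CYP2C9 at a 5 µM dose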;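 note: 0 = sulfaphenazole-blocked wells and 1 = vehicle-only wells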
CYP2C19 activ – cytochrome P450 2C19 (human) activation | P33261 | recombinant CYP2C19, luciferin-H EGE luminescence; hits give high values; 0 = fully inhibited enzyme, 1 = untreated enzyme | activation factor at 5 µM | 96,000 tested, under 10 active | AID 1025;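 active = activation factor of at least 2 at 5 µM in the primary screen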;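 note: 0 = wells with 2.5 mM tranylcypromine and 1 = vehicle-only wells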
CYP2C9 inh – blocks human cytochrome P450 2C9; P11712; CYP2C9 Supersomes, luciferin-H conversion, luminescence; inhibition, % at 5 µM; 20% of 96,000 active;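 active = blocking of liver enzyme CYP2C9 beyond about 50% at 5 µM, limit read from the data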
* = called active by the depositor; . = no result shown.

SMILES | CYP2C19 inh | Plk1 PBD FP | PLK1 inh | CYP2C9 act | CYP2C19 activ | CYP2C9 inh
CC(C)(C)N1C(=O)Cc2c1nc(N)c1c(N)nc(N3CCCCC3CO)c(C#N)c21 (stereo not drawn) | 28 | -6 | -7 | 0.2 | 0.7 | 75*
CCOC(=O)/C(C#N)=C/C1=C(N2CCCC2)CC(C)(C)OC1 | 8 | -11 | -4 | 0.8 | 0.9 | 23
COc1ccc(OC)c(CCNC(=O)CC2Oc3ccccc3NC2=O)c1 (stereo not drawn) | 50* | 13 | 2 | 1.1 | 0.5 | -8
CCOc1ccc(NC(=O)C2CCN(C(=O)NCc3ccccc3)CC2)cc1 | -2 | 12 | -10 | 1 | 1 | -5
Cc1cc(Nc2nc3ccccc3[nH]c2=O)n(-c2ccccc2)n1 | 14 | . | . | 0.4 | 0.9 | 64*
CC(C)(C)c1nc(SCC(=O)NCc2ccco2)c2ccccc2n1 | 94* | -6 | -15 | 0.3 | 0.1 | 65*
CC(=O)c1c(C(C)=O)c(C)n(-c2ccc(C)c(NC(=O)c3ccccc3Cl)c2)c1C | 13 | -1 | -2 | 0.6 | 0.9 | 43
C=CCn1c(CCNC(=O)c2ccc(Cl)c(Cl)c2)nnc1SCCOc1ccc(OC)cc1 | 43 | 8 | -3 | 0.4 | 0.6 | 60*
O=C(O)c1cn[nH]c1-n1cnnn1 | -18 | -3 | -9 | 1.3 | 1.2 | -33
O=C(NC1CCCCCC1)C1CCN(S(=O)(=O)c2cccc3cccnc23)CC1 | 47 | 14 | -17 | 3.9* | 0.5 | -288
S=c1oc(-c2ccncc2)nn1CCc1ccncc1 | 99* | 2 | 13 | 0.1 | 0 | 85*
CCCNC(=O)CSc1nnc(C)s1 | 17 | -15 | -11 | 0.8 | 0.8 | 22
Cc1cc(C)n2c(SCc3ccccc3Cl)nnc2n1 | 37 | 0 | -38 | 2.8* | 0.6 | -178
CCC1CCCCN1C(=O)Cn1c(C(=O)OC)cc2ccsc21 (stereo not drawn) | 53* | -25 | -13 | 0.6 | 0.5 | 38
COc1ccc(C(=O)CSc2nc3nc(C)cc(C)n3n2)cc1OC | 46 | -3 | -4 | 0.8 | 0.5 | 20
COc1cccc(NC(=O)CSCC(=O)Nc2ccccc2)c1 | 60* | 0 | -8 | 0.2 | 0.4 | 78*
O=C(Nc1c(-c2ccccc2)nc2sccn12)c1ccccc1 | 79* | . | . | 0.3 | 0.2 | 74*
CCCCSc1nc(SCC(=O)NCc2ccco2)c2c3c(sc2n1)COC(C)(CC)C3 (stereo not drawn) | 13 | -24 | -6 | 0.5 | 0.9 | 51*
Cc1ccc(-c2nn3c(C)nnc3s2)cc1NC(=O)COc1ccc(Cl)cc1 | 16 | 9 | -20 | 0.7 | 0.8 | 28
Cc1ccc(C(=O)O)cc1S(=O)(=O)N1CCOCC1 | 4 | 3 | 0 | 1.2 | 1 | -16
Cc1c(S(=O)(=O)N2CCN(C(=O)c3ccco3)CC2)c(=O)n(C)c(=O)n1C | 6 | 38 | -12 | 1 | 0.9 | 3
CC(=O)C1=C(O)C(=O)N(Cc2ccco2)C1c1ccc2c(c1)OCO2 (stereo not drawn) | -4 | -8 | -14 | 1.1 | 1 | -7
COC(=O)c1sc(N2C(=O)C(O)=C(C(=O)c3ccc(C)o3)C2c2ccc(F)cc2)nc1C (stereo not drawn) | 25 | 4 | -12 | 0.2 | 0.7 | 80*
Cc1occc1-c1n[nH]c(=S)n1CC(C)C | . | -25 | -3 | . | . | .
O=C(CSc1nnc(-c2cnccn2)n1Cc1ccco1)c1ccccc1 | 35 | 0 | -16 | 0.6 | 0.7 | 38
Cc1cc(S(=O)(=O)N2CCCC2)c(C)s1 | 14 | -33 | -6 | 1.1 | 0.9 | -7
COc1ccc(-n2c(Cc3cccn3C)nnc2SCC(=O)Nc2cc(Cl)ccc2OC)cc1 | 19 | . | . | 0.8 | 0.8 | 15
O=C(OCC#CCSc1nc2ccccc2s1)c1ccco1 | 83* | 13 | -10 | 0.3 | 0.2 | 72*
CCN(CC)S(=O)(=O)c1cccc(-c2nnc(SC(C)C#N)n2Cc2ccccc2)c1 (stereo not drawn) | 61* | . | . | 0.4 | 0.4 | 64*
